Inconclusive results are not listed. A structure can be active in one record and inactive in another. Active and inactive are the calls of the source. The calls were made as follows: active = hit-call score of the fitted dose curve at least 0.9, where 1 is the maximum; inconclusive = response in the unintended direction; inactive = score below 0.9.

The term AC50 denotes the concentration giving half of the maximal activity seen.

Muscarinic acetylcholine receptor M2 (Homo sapiens), sequence (P08172 whole entry, looked up): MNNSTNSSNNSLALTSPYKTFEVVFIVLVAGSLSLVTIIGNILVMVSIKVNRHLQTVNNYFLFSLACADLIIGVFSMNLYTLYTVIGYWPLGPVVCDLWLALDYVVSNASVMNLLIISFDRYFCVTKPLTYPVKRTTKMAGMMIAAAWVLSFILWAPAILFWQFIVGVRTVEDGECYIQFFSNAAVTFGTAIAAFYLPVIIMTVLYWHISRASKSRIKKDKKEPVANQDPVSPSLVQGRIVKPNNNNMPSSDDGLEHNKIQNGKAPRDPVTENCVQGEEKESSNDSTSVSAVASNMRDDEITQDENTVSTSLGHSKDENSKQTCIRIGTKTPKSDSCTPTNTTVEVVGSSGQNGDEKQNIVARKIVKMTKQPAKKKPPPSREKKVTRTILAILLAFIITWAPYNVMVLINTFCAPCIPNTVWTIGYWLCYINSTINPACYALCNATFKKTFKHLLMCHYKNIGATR
human Neurokinin, NK2 Receptor, TACR2 (gene 6865), sequence (P21452 whole entry, looked up): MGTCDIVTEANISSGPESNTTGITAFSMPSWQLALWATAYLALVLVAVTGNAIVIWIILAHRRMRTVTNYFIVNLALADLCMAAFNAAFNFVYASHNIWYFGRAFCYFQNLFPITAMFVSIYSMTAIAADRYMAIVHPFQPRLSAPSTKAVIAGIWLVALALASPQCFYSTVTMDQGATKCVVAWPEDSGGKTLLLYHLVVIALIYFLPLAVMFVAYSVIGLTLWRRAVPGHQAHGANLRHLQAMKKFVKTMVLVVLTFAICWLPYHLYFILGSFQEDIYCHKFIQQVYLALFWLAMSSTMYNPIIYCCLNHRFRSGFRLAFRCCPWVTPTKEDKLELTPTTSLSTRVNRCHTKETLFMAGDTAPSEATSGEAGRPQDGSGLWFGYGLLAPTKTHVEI
D(1A) dopamine receptor (Homo sapiens), sequence (P21728 whole entry, looked up): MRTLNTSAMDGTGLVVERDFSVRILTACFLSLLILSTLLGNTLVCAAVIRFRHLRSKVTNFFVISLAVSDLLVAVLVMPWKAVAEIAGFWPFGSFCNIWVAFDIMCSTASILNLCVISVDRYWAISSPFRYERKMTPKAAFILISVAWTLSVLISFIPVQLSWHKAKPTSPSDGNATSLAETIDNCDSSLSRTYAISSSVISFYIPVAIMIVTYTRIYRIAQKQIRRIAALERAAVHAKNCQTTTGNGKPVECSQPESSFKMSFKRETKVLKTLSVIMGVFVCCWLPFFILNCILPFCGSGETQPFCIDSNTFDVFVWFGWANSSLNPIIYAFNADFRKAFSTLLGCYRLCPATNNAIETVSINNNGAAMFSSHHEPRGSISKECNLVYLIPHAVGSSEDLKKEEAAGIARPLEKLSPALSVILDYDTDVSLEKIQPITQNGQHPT

The target in one experiment is D(1A) dopamine receptor (Homo sapiens) (UniProt P21728). Nature of the experiment: NVS_GPCR_hDRD1: NovaScreen (NVS) G Protein-Coupled Receptor Assay for human Dopamine Receptor D1 (DRD1) (AID 2283269). An outline of the steps:
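Extracted HEK293 DRD1 is incubated 1 h with compound and a tritiated or iodinated radioligand, then filtered and counted. Screening runs 25 uM in duplicate with on-plate positive and negative controls.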
For the compound `c1ccc2c(c1)-c1ccc3ccc4cccc5cc-2c1c3c45`, the outcome was inactive. Turning to `CC(C)(O)CCc1ccccc1`, the outcome was inactive. Still for that read-out and setting: under `C=C1CC[C@H]2O[C@]2(C)CC[C@@H]2[C@@H]1CC2(C)C` stands “inactive”. For `O=C(c1ccc(OCCN2CCCCC2)cc1)c1c(-c2ccc(O)cc2)sc2cc(O)ccc12`, the AC50 was 0.948 µM (active). For `O=S1(=O)CC(Cl)(Cl)C(Cl)(Cl)C1`, the AC50 was 20.1 µM (active).

On to `CCC(=O)OC/C=C(\C)CCC=C(C)C`, for which the compound was classed as inactive. Still for that read-out and setting: under `CC(=O)OCC=C(C)CCC=C(C)CCC=C(C)C` stands “inactive”; under `N#CCCCC(C#N)CCC#N` (centres undefined), “inactive”.

The next experiment addresses Muscarinic acetylcholine receptor M2 (Homo sapiens) (UniProt P08172). In words: NVS_GPCR_hM2: NovaScreen (NVS) G Protein-Coupled Receptor Assay for human Muscarinic, M2 Receptor (AID 2283273). An outline of the steps: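 Radioligand competition binding, cell-free, receptor from CHO; 1 h incubation; scintillation detection. Primary testing at 25 uM in duplicate.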
Regarding `CC(=O)c1cccnc1`, the outcome was inactive. For `Cc1cc(N)n(-c2ccccc2)n1`, the AC50 was 13.9 µM (active). Consider `O=C(c1ccc(OCCN2CCCCC2)cc1)c1c(-c2ccc(O)cc2)sc2cc(O)ccc12`, for which the AC50 is 2.92 µM (active). On the same count and under the same terms, under `CCOC(=O)C=Cc1ccccc1` stands 38.6 µM (active); under `CC/C(=C(\c1ccccc1)c1ccc(OCCN(C)C)cc1)c1ccccc1`, 19.3 µM (active).

In another experiment the target is human Neurokinin, NK2 Receptor, TACR2 (gene 6865) (UniProt P21452). Nature of the experiment: NVS_GPCR_hNK2: NovaScreen (NVS) G Protein-Coupled Receptor Assay for human Neurokinin, NK2 Receptor (AID 2283278).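 Also: actives reduce bound radioligand signal relative to DMSO baseline.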 Summed up:
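Test chemicals displace a radioligand from receptor prepared from CHO cells in a cell-free format, read after 4 hours by scintillation counting on filters. Screening starts at 25 uM in duplicate, and active chemicals then go to concentration series.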
In the case of `O=C1OC2(c3ccc(O)cc3Oc3cc(O)ccc32)c2ccccc21`, the call was inactive.

Turning to `CCCCOCCOCCO`, the call was inactive. Regarding `O=C(c1ccc(OCCN2CCCCC2)cc1)c1c(-c2ccc(O)cc2)sc2cc(O)ccc12`, the AC50 was 3.58 µM (active). For `O=S1(=O)CC(Cl)(Cl)C(Cl)(Cl)C1`, the call was inactive. On to `CC/C(=C(\c1ccccc1)c1ccc(OCCN(C)C)cc1)c1ccccc1`, for which the half-maximal activity concentration (AC50) was 6.84 µM (active) and the result was inactive.

These data come from PubChem BioAssay (EPA / NIEHS).
